Bioassay records (PubChem BioAssay)
C2C12 statin = suppressors of statin myotoxicity in C2C12 myotubes, primary screen, cell-based, single point, plate reader | rescue of ATP level, % at 7.49 µM | C2C12 myotubes + simvastatin, ATP luminescence, 48 h; scaled: DMSO 0, geranylgeraniol control 100 | 0.78% of 330,000 active;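 active means mean ATP rescue above about 67%, or every replicate alone reaching that limit, limit read from the data, passing the limit was not always enough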;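 further: myotubes were challenged with 10 µM simvastatin during compound exposure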
miR122 inh = miR-122 Renilla sensor signal increase in Huh7, primary screen, miR-122 inhibitor project, cell-based, single point, plate reader; 0.3% of 340,000 active; activation (reporter increase), % at 12.5 µM; Huh7 miR-122 Renilla luciferase sensor, 48 h; neutral wells = 0, positive control = 100;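 active means mean replicate activation score at least 90 and every replicate individually at or above 90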;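 further: higher luciferase means less miR-122 activity so hits act as miR-122 inhibitors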
DENV2 CPE rescue = inhibitors of DENV2 cytopathic effect, primary screen, cell-based, plate reader, single concentration. CPE inhibition, % at 9.99 µM. DENV2-infected cells, cytopathic effect rescue. 1.7% of 350,000 active. AID 651640, 2012; in the data active means CPE inhibition above about 20%, passing the limit was not always enough; tested in BHK-21 cells
PGC1a acetyl inh = inhibitors of PGC1a acetylation signal, primary screen, cell-based, U2OS, AlphaScreen, inhibitor mode. AlphaScreen anti-acetyl-lysine; with virally co-expressed GCN5 acetyltransferase. inhibition, % at 15.6 µM. 0.17% of 350,000 active;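 active means every replicate shows inhibition of at least 40%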
PvdQ inh = P. aeruginosa PvdQ acylase inhibitors, primary screen, biochemical, fluorescence, plate reader and imaging, single point; purified PvdQ acylase; PvdQ acylase [Pseudomonas aeruginosa LESB58]; inhibition, % at 10 µM; 0.063% of 340,000 active; in the data active means inhibition above about 30%, passing the limit was not always enough
Numbers stand for hits; n = inactive; x = not tested or not shown. Hits are enriched below; roughly 2.2% of the tested compounds scored in any of these assays.

SMILES | C2C12 statin | miR122 inh | DENV2 CPE rescue | PGC1a acetyl inh | PvdQ inh
COCC#Cc1ccc([C@@H]2[C@H]3CN(Cc4ccccc4F)CCCCN3[C@H]2CO)cc1 | n | n | 47 | n | x
CCCCCCCCN1C(=O)[C@H](CC(=O)NCc2cccs2)C[C@@]2(C(=O)OCC)CCCC=C12 | x | x | n | x | x
C[C@@H]1CN([C@H](C)CO)C(=O)c2cc(NC(=O)c3ccccc3)ccc2O[C@@H](C)CCCCO[C@@H]1CN(C)Cc1ccc(C(=O)O)cc1 | x | n | 114.6 | n | x
Cc1ccc(-c2ccc3c(c2)O[C@@H](CN(C)C(=O)CN(C)C)[C@@H](C)CN([C@@H](C)CO)S3(=O)=O)cc1 | n | n | n | n | x
CCN1[C@@H]2c3ccc(-c4ccccc4)c(=O)n3C[C@@H]2[C@@H](CO)[C@@H]1C(=O)Nc1ccccc1 | n | n | n | x | x
COc1cccc(CN2CC3(CCN(CC4CC4)CC3)c3c([nH]c4cc(OC)ccc34)[C@H]2CO)c1 | x | x | n | x | x
CCNC(=O)[C@H]1[C@H](CO)[C@H]2Cn3c(cccc3=O)[C@@H]1N2CCC(F)(F)F | n | n | n | x | x
CCCNC(=O)N(C)C[C@H]1Oc2cc(C3=CCCCC3)ccc2S(=O)(=O)N([C@@H](C)CO)C[C@H]1C | n | n | n | n | x
Cc1ccc(C(=O)NCC(=O)NCC(c2cccs2)N2CCOCC2)cc1 (centres undefined) | n | n | n | n | n
CN1CCN(C(=O)C[C@@H]2C[C@H]3c4cc(NC(=O)Nc5ccc(F)cc5)ccc4O[C@H]3[C@@H](CO)O2)CC1 | n | n | n | n | x
CCCC(=O)Nc1ccc2c(c1)C(=O)N(C)C[C@@H](OC)[C@@H](C)CN(Cc1ccncc1)[C@@H](C)CO2 | n | n | x | n | x
COc1ccc(C)cc1S(=O)(=O)NC1CCCC1 | n | 170 | x | n | n
COc1ccc(NC(=O)N(C)C[C@H]2OCCCC[C@H](C)Oc3ccc(NC(=O)NC(C)C)cc3C(=O)N([C@@H](C)CO)C[C@@H]2C)cc1 | x | n | n | n | x
COc1cccc(C2NC(=S)NC(C)=C2C(=O)c2ccccc2)c1OC (centres undefined) | n | 147 | n | n | n
COc1ccccc1N1CCN(Cc2cnc3ccc(Cl)cn23)CC1 | n | n | 32 | n | n
Cc1c(C(=O)NCc2cccnc2)oc2ccc(S(=O)(=O)N3CC(C)CC(C)C3)cc12 (centres undefined) | n | n | 21 | n | n
O=C(C[C@H]1CC[C@@H](NC(=O)C2CCC2)[C@@H](CO)O1)NC1CCC1 | n | n | n | n | x
C=Cc1ccc(Cn2c(C)c(C(=O)NCc3cccc(C(F)(F)F)c3)sc2=O)cc1 | n | x | 57.1 | x | x
O=C(Cc1cccs1)Nc1nnc(Cc2ccccc2)s1 | 121 | n | x | n | n
Cc1sc2ncn(CC(=O)NC3CCCCC3)c(=O)c2c1C | n | x | n | n | n
O=C(CSc1nc(=O)n2ccccc2n1)N1CCCc2ccccc21 | n | n | 68 | n | n
Cc1ccc(CCNc2ccc3ccccc3c2)cn1 | 94 | n | x | n | n
C[C@H]1CCCCO[C@@H](CN(C)C(=O)CCCN(C)C)[C@@H](C)CN([C@@H](C)CO)C(=O)c2cc(NC(=O)c3ccncc3)ccc2O1 | x | x | n | n | x
COc1ccc2c3c(n(C)c2c1)[C@@H](CO)N(CC1CCOCC1)CC31CCN(Cc2nccs2)CC1 | x | x | n | x | x
C[N+]1(C)CCC(=C2c3ccccc3CC(=O)c3sccc32)CC1 | n | n | x | 94 | n
N#C[C@@H]1[C@H](c2ccccc2C2=CCCCC2)[C@@H](CO)N1C(=O)c1ccccn1 | x | x | 27 | n | x
COC(=O)c1cc(Br)c(=O)n(CCN2CCOCC2)c1 | 104 | n | x | n | n
O=C(O)CC1S/C(=N\N=C2CCCCCCC2)N(c2ccccc2)C1=O (centres undefined) | n | n | n | n | n
